The values below come from the supplement of paper PMC6555819.

This assay deals with VDR:RXRa (NR concentration 270 nM, RXRa partner concentration 90 nM). Nature of the assay: PBM binding z-score (relative to random genomic background probes); higher = stronger binding; sequences stand for … in GC…GCGATTGACAGCGTAGAATGAAGG
How it is done:
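Protein-binding microarray (Agilent 4x180K custom design, double-stranded 60-nt probes: 5' GC cap, 34-nt variable region, 24-nt constant primer region; full probe sequence given). Purified or IVT nuclear receptor:RXRα heterodimers (3:1 NR:RXRα, mostly 270:90 nM) or homodimers were incubated for 1 h in PBS with 2% milk and no ligand, then detected with Alexa488 antibodies. Fluorescence from o1-orientation probes (~5 replicates averaged) was converted to z-scores against 500 random hg19 background probes. Variable regions are seed direct-repeat (DR0–DR5) sites, all their single-nucleotide variants and half-site ablations.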
Take ATCTCTAGGTAATACTCAGTTCAGTGAAGAACGC: the PBM binding z-score was 1.55.
Under CCGACTGGGGCAAGTTTACCATAACGCACAGCCA stands 0.191.
On to GCTCGGAAGACAAGGTCAGAGCTTTGTCCGTAGA, for which the PBM binding z-score was 0.859.
On to CCTAGTTGGTGAAGGTCACACACGCTATAGGTAC, for which the PBM binding z-score was 3.4.
As for GCTTGGAGATCAAGGTTAAGAAAGACTAAGCTAA, the PBM binding z-score is 0.128.
CGAACTAGGCCAGAACAGGACAGTGAAGGATGAT: the PBM binding z-score is -0.283.
Under CCTACTGGGCCATTCAGAGGTCCTTGATCATATG stands -0.591.
Under TCATATAGGTAAATGCTTGGTGAAAGTCCGATCT stands 0.808; under TCTGCTAGGTCAGTTGGTCAGCGAACGAGCTGCC, 0.114; under ATCGAAAGGTCGAAGGTGGGTATACCCACCCGAA, 2.54.
For the sequence CGTCCAAGGTCAGAGAAGTCAGTGAATGCCGAGT, the PBM binding z-score was 3.15.
Under ACTAGCAGGCCAAGTTGGGGTCACTCAAACAAAG stands 4.77; under ACTCGGAGGACAAAGGTCAGAGCTACGCCAGTGA, 3.36.
Under TCTTGTAGATCAATAGAGTTTAAGAAAGTGCGCT stands 1.23; under AGTCAAAGTTCAATAGGTAACGTAAGATTCAGCT, 3.71; under CCTATTAGTTGACCATAAGGTCAACCGAAGCTCG, 3.95.
CGTCCAAGTTCATAGGAGGTCAGTGAAGACAGAT yielded a PBM binding z-score of 5.91.
Under CCGACTGGGGCAAGATTACCATAACGCACAGCCA stands -0.621; under AGAATGAGGTTATTAAGATCGGGGAATTGCGGTC, 1.98.
Under TCTCGGCGGACACGAAGGTCAGAGCTTTCCAGAG stands 0.658; under CGAACTAGGTCATTGACAGGACAGTGTATAGTAA, 2.05; under CCAGACAGGTGAGAAGGTATCTCAGCCTCGATTA, -0.224.
Under TCTTGTCGATCAAGCAGGTTAAGAAAGCCTGAGT stands 0.107; under CCAGACAGCTGAGAAGGTAACTCAGCCTCGATTA, -0.312; under TCTTGTAGATCAACATGAGGTTAAGAAAGATCGA, 1.1.
With CGACCTAGGTCAGAACAGGACAGTGAAGGATGAT, the PBM binding z-score was determined as 1.05.
CAAACTAGGTAACCGGAAGGTCAAAGTCCGCATG registered a PBM binding z-score of 3.35.
Under GGAACGAGGGCAAAGTCGATAGCATCTGTCGACG stands 0.524; under GCTGCTAGGTGAACTGATGGTCAGCTAAAGCTCG, -0.124; under CGAACTACGTCATTGACAGGACAGTGAATAGTAA, -0.122.
The sequence TGAATGAGGTTAAAGACCAGGGAACGTGGCGTCG yielded a PBM binding z-score of 1.09.
Under TCTAGCAGGCCAGAGGGTCACACAAGAGGTACGG stands 2.26; under ATCGAAAGGTCGACGAGGTGAGTCTACACCGTTT, 5.5.
As for TAGCCTAGGTCAGATCGGGCCAGTATCCGCTATA, the PBM binding z-score came to 0.43.
GCTTGTAGATCAAGGTTTAGAAAGACTAAGCTAA displayed a PBM binding z-score of -0.245.
Sequence CCTACTGGCCCAAAGGTCATTGATTCCAATGCTC returned a PBM binding z-score of 4.28.
Under CAAACTAGGTCAAGAGGTCTAAGTCCGCTTCCCG stands 3.91.
Under CATACAGGGTCAGCTAGGCCAGACTAGGGACGGC stands 3.86.
Under ACTTACGGGTCAACGAGGTTAGAGCACGCGTATA stands 7.15; under CAAATTAGGTCAAGAGGTCAAAGTCCGCTTCCCG, 6.35.
